Source: PubChem BioAssay
A selection: hits, their analogues and other compounds. The true share with any hit is near 9.3%.
SMN2 splice up: qHTS Assay for Enhancers of SMN2 Splice Variant Expression; AID 1458, 2008; HEK293 SMN2-luciferase splicing reporter, luminescence, 30-36 h; Potency, µM (top dose mostly 46.1 µM), without a hit: at the top dose activity change, positive = activation, usual class: activators; 210,000 compounds, 2.8% hits; also: % of control where 0% means no effect; nearly all actives have a fitted effect of over 55% in size
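HEK293 cells carry an SMN2 minigene-luciferase reporter in which exon 7 inclusion puts luciferase in frame. Cells were seeded at 2000 cells/well, attached for 10-12 hours, then exposed to compounds for 30-36 hours at 37C before ONE-Glo luminescence.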
FLuc modulator: qHTS profiling assay for firefly luciferase inhibitor/activator using purifed enzyme and Km concentrations of substrates (counterscreen for miR-21 project); purified FLuc, Km substrates, luminescence inhibition; Potency, µM (highest dose often 57.5 µM), inactives show at the highest dose activity change, negative = inhibition, actives largely listed as inhibitors; 360,000 compounds, 6.9% hits;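 also: plate controls were vehicle for no effect and reference inhibitor for full effect; nearly all actives have a fitted effect of over 55% in size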
Target sequence (P08659 whole entry, looked up): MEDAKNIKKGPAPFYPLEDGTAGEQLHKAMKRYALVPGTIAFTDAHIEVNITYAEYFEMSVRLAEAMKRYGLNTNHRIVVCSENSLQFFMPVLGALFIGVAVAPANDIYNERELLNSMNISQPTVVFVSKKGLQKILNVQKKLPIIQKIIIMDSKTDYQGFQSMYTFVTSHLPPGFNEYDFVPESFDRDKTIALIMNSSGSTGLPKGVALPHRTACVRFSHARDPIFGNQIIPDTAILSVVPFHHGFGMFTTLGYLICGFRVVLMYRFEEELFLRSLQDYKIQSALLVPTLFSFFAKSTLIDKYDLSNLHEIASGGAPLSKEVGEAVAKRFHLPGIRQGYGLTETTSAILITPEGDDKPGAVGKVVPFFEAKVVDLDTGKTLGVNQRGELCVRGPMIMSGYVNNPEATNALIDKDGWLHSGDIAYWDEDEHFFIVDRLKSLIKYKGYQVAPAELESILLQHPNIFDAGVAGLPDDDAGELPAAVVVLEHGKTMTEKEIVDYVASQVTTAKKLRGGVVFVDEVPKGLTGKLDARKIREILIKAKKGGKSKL
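Biochemical qHTS of compounds, final roughly 60 µM downward over six points, against 10 nM purified firefly luciferase using Km concentrations of substrates (10 uM D-luciferin, 10 uM ATP) in Tris acetate pH 7.5 buffer; luminescence output.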
NPC1 prom act: qHTS Assay for NPC1 Promoter Activators; 320,000 compounds, 2.4% hits; AID 485313, 2010; Huh7 NPC1 promoter luciferase reporter, 24 h; Potency, µM (highest dose often 9.22 µM), without a hit: top-dose activation, most hits filed as activators; also: % of control where 0% means no effect; nearly all actives have a fitted effect of over 60% in size
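Stably transfected Huh7 (NPC1 promoter→luciferase), 1500 cells/well in Opti-MEM + 10% FBS, 2 h settle, then compound 24 h at 37 °C. Luminescence after 10 min with Amplite reagent.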
ELG1 genotoxic: qHTS screen for small molecules that induce genotoxicity in human embryonic kidney (HEK293T) cells expressing luciferase-tagged ELG1 | HEK293T ELG1-luciferase reporter, luminescence, 16 h | 330,000 compounds, 1.3% hits | Potency, µM (doses to about 46 µM), for the others: at the highest dose activity change, positive = activation, usual class: activators; also: % of control where 0% means no effect; nearly all actives have a fitted effect of over 60% in size
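16 hr compound incubation (37 °C, 5% CO2) of HEK293T cells carrying luciferase-tagged ELG1; luciferase then measured by ONE-Glo luminescence after 30 min at RT.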
ELG1 DNA repair: qHTS screen for small molecules that inhibit ELG1-dependent DNA repair in human embryonic kidney (HEK293T) cells expressing luciferase-tagged ELG1; AID 504467, 2011; Potency, µM (series often up to 46.1 µM), inactives show at the highest dose activity change, negative = inhibition, hits mostly inhibitors; 330,000 compounds, 2.3% hits; HEK293T ELG1-luciferase reporter, luminescence, 16 h; DNA damage induced by 5-fluorouridine; also: % is scaled to controls: 0 for no effect and ±100 for the full control effect; nearly all actives have a fitted effect of over 55% in size
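In this reporter screen, reduction of luminescence relative to DMSO vehicle indicated activity. Compounds and 5-fluorouridine were added together to 2,000 cells per well, incubated for 16 hr at 37 °C, then developed with ONE-Glo.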
Rab9 prom act: qHTS Assay for Rab9 Promoter Activators | Huh7 Rab9 promoter-luciferase reporter, luminescence, 24 h | Potency, µM (series often up to 9.22 µM), for the others: at the highest dose activation, negative = inhibition, hits mostly activators | 320,000 compounds, 2.8% hits | AID 485297, 2010; also: % of control where 0% means no effect; nearly all actives have a fitted effect of over 60% in size
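Cells were plated at 1500 per well in reduced-serum medium with 10% FBS and left 2 h. Compound in DMSO was then added for 24 h at 37 °C. Reporter signal was read by luminescence after 10 min with luciferase detection reagent.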
An asterisk follows results filed as active; ? = inconclusive; nt = no result shown; [ ] = dose if it differs, or a comment. Calls follow the shape of the dose curve; as a rule, active = well fitted curve in the direction sought with a large enough effect; inconclusive = small, poorly fitted or top-dose-only effect, or another doubt; inactive = no such curve, though single readings can be large; an effect the other way counts as inactive or inconclusive. Potency is read from the fitted curve at half-maximal effect.

SMILES	SMN2 splice up	FLuc modulator	NPC1 prom act	ELG1 genotoxic	ELG1 DNA repair	Rab9 prom act
Cc1nc2cc(-c3ccccc3)nn2c(C)c1CCC(=O)NCc1ccco1	-11.6%	?	6.4%	-3.3%	?	2.9%
COc1ccc(-c2nn(-c3ccccc3)cc2C(N)=O)cc1OC	nt	16.9µM*	9.2%	2.4%	-23.0%	1.8%
O=C(Nc1nnc(S(=O)(=O)N2CCCCCC2)s1)c1ccccc1	nt	6.75µM*	?	12.1%	?	3.98µM*
N#CCC(=O)N/N=C\c1cc(Br)ccc1OC/C=C/c1ccccc1	nt	-4.0%	?	?	?	?
COc1ccc(-c2cc3cc(OC)c(OC)cc3c(C)n2)cc1C	nt	16.9µM*	1.7%	0.2%	3.0%	-1.1%
CC(C)OC(=O)C(C)Nc1ccc(F)c(Cl)c1 (stereo unspecified)	nt	5.0%	-2.8%	-0.4%	-2.8%	0.8%
CCc1ccc(N2CCn3c2nc2c3c(=O)n(Cc3ccc(F)cc3)c(=O)n2C)cc1	nt	9.53µM*	nt	nt	nt	nt
Cc1ccc2[nH]c3c(=O)n(CC(=O)N(C)c4cc(Cl)ccc4C)ncc3c2c1	nt	-5.3%	nt	nt	nt	nt
Cc1ccccc1C(=O)Nc1nc2c(C)csc2c(=O)s1	nt	0.8%	-1.8%	2.7%	-1.8%	-5.8%
COc1ccc([N+](=O)[O-])cc1NC(=O)C(C)N(C)Cc1ccc(Br)cc1 (stereo unspecified)	-32.6%	4.4%	1.2%	-2.7%	20.6µM*	-3.1%
CCC(=O)Nc1nonc1-c1nc2ccccc2n1CCC(C)C	-4.6%	-0.4%	-4.6%	-3.4%	23.1µM*	0.2%
O=C(Nc1ccc(F)cc1)Nc1csc2ccccc12	nt	23.9µM*	23.7%	-6.3%	3.5%	20.6%
O=c1oc2c(CN3CCCCC3)c(O)ccc2cc1-c1nc2ccccc2[nH]1	nt	9.53µM*	25.0%	?	?	?
COc1ccc(NC(=O)c2cccc(NC(=O)c3ccccc3)c2)c(OC)c1	nt	19µM*	-9.2%	-2.5%	?	2.0%
O=C(N/N=C(\c1ccccc1)c1cccnc1)c1cccc(F)c1	nt	-4.9%	-13.2%	16.4µM*	?	-36.7%
C=CCNC(=O)c1ccccc1NC(=O)c1ccccc1SC	-7.2%	-7.2%	-5.2%	-5.3%	5.8%	-11.4%
Cc1ccc(SCC(=O)O/N=C(\N)c2cccc([N+](=O)[O-])c2)cc1	-2.8%	-13.6%	-2.1%	0.0%	-9.0%	0.1%
O=C(OCC(=O)c1ccc[nH]1)c1ccc2ccccc2n1	6.0%	?	-1.2%	5.1%	-0.9%	-4.6%
Cc1ccc(NC(=O)CSc2ncc(S(=O)(=O)c3ccc(C(C)C)cc3)c(=O)[nH]2)cc1C	-2.6%	?	nt	nt	nt	nt
CCOC(=O)C1CCN(CC(=O)Nc2ccc(S(=O)(=O)N3CCC(C)CC3)cc2)CC1	nt	0.5%	-7.3%	-5.5%	?	-6.5%
O=C(CSc1nnc(-c2ccco2)n1Cc1ccco1)NCc1ccccc1	10.1%	-1.5%	0.9%	-2.2%	-11.4%	-4.6%
O=C(NCc1cccs1)C1CCC(CNS(=O)(=O)c2ccccc2)CC1 (stereo unspecified)	0.5%	0.9%	-1.2%	-4.4%	-3.0%	4.7%
Cc1cc(/C=N/NC(=O)C(O)(c2ccccc2)c2ccccc2)c(C)n1-c1cccc(C(=O)O)c1	nt	-6.9%	-0.1%	-1.2%	21.2%	0.7%
O=c1c2c3c(sc2nc2sc(CN4CCOCC4)cn12)CCCC3	?	-5.4%	4.47µM*	?	?	?
O=[N+]([O-])c1cccc(-c2csc(Nc3ccccc3)n2)c1	nt	13.5µM*	3.7%	2.7%	?	?
SMILES	SMN2 splice up	FLuc modulator	NPC1 prom act	ELG1 genotoxic	ELG1 DNA repair	Rab9 prom act
O=C(CN(Cc1ccco1)C(=O)c1cc(=O)[nH]c2ccccc12)Nc1ccccc1Br	-23.0%	6.2%	-3.3%	-3.7%	20.6µM*	-3.1%
CC1CCc2nn(CC(=O)NCCCN3CCOCC3)cc2C1 (stereo unspecified)	-10.1%	2.1%	-2.2%	-9.1%	16.8%	-1.0%
COc1ccc(OC)c(CN2CCC(CO)(CCOc3ccccc3)CC2)c1	nt	-1.7%	2.4%	-4.0%	1.2%	-17.4%
O=C(CSc1ccc([N+](=O)[O-])cn1)Nc1ccc2c(c1)OCCO2	-5.7%	?	-0.3%	3.1%	24.7%	0.2%
CSc1nc(N2CCN(C)CC2)c2c(c1C#N)CC(C)(C)OC2	nt	2.1%	-4.7%	-2.0%	8.2µM*	-10.0%
COC(=O)c1cnn(-c2ccccc2)c1N	nt	-3.5%	17.6%	2.5%	0.0%	11.2%
COc1ccc(-n2nnnc2SCC(=O)Nc2ccc3c(c2)OCCO3)c(OC)c1	-21.8%	?	7.0%	-1.4%	20.6µM*	8.2%
Oc1c(Br)cc(Cl)cc1C=Nc1ccc(N2CCOCC2)cc1	nt	16.9µM*	0.3%	-4.5%	?	-5.8%
CCOc1ccc(CNC(=S)Nc2ccccc2)cc1Cl	nt	-7.1%	-0.7%	0.2%	-17.9%	0.9%
O=C(Nc1cccc(NC(=O)c2nccc3ccccc23)c1)c1ccco1	-7.0%	8.49µM*	1.3%	?	-12.2%	2.7%
Cc1[nH]c2ccccc2c1/C=N/NC(=O)c1cc(C(C)(C)C)[nH]n1	nt	12µM*	13.9%	-4.6%	-1.7%	0.2%
CCc1cccc(OCCCCN(CC)CC)c1	0.6%	1.2%	1.1%	-2.8%	0.2%	-4.6%
O=c1c2cc(-c3ccccc3)sc2nc2n1CCC2	3.16µM*	3.01µM*	0.501µM*	1.16µM*	?	0.631µM*
Cc1ccc(C(=O)Nc2nc3ccc(S(C)(=O)=O)cc3s2)s1	11.2µM*	2.39µM*	1.78µM*	16.4µM*	?	1.41µM*
COc1ccc(-c2nc(N=Nc3ccc(O)cc3)n[nH]2)cc1	-8.9%	9.53µM*	-5.8%	5.7%	27.1%	3.8%
Cc1cccc(OCC(=O)Nc2ccc3c(c2)OCO3)c1C	-0.1%	19µM*	8.7%	9.4%	1.4%	7.2%
Cc1cc(=O)[nH]c(N/N=C/c2cc(C)n(CC(F)(F)F)c2C)n1	nt	-10.9%	-26.8%	?	?	-25.6%
COc1cccc(-c2noc(COc3ccccc3Cl)n2)c1	?	10.7µM*	nt	nt	nt	nt
